Most compounds without a hit are left out; they make up all but 0.83% or so of the library.
Menin MLL FP FL: qHTS Assay for Inhibitors Targeting the Menin-MLL Interaction in MLL Related Leukemias: Competition With Fluorescein Labeled MLL-derived Peptide; Fluorescence polarization, fluorescein-MLL peptide displacement from menin; FP activity change, % at 61.4 µM; 290,000 tested, under 10 active; active means well fitted curve in the direction sought with a large enough effect in the polarisation, not every such curve was filed as active; inconclusive means small, poorly fitted or top-dose-only effect, or effect the other way, or a change in a side signal; inactive means no such curve, though single readings can be large or run the other way; the % refers to the polarisation; further: % of control where 0% means no effect
CtBP-E1A blk: qHTS Assay for Inhibitors of the CtBP/E1A Interaction. CtBP / adenovirus E1A interaction (AlphaScreen). AlphaScreen GST-E1A/His-CtBP binding, 1536-well; hits give low values. activity change, % (test concentration not listed). 0.49% of 340,000 active. AID 651724, 2012; in the data active means activity change below about -65%; inconclusive means mostly about -30% to -63%; further: on the % scale 0 is the no-effect control and ±100 the full control effect
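AlphaScreen with 125 nM GST-E1A and 125 nM His-CtBP (5X stocks) in Tris pH 8.0, 300 mM NaCl, BSA, Tween 20, TCEP. Compounds preincubated 2 h at 37 deg C, then glutathione donor/nickel acceptor beads added for 1 h at 37 deg C in dark.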
CXXC DNA block: qHTS Fluorescence Polarization Assay for Inhibitors of MLL CXXC domain - DNA interaction | Histone-lysine N-methyltransferase 2A (Homo sapiens), Q03164 | MLL-CXXC / FITC-HOXA9 DNA fluorescence polarization | Potency, µM (highest dose often 115 µM), for inactives: at the highest dose activity change, negative = inhibition, hits mostly inhibitors | 0.037% of 290,000 active; active means well fitted inhibition curve with a large enough effect in the polarisation, with a control signal flat, not every such curve was filed as active; inconclusive means small, poorly fitted or top-dose-only effect, or effect the other way, or a change in a side signal; inactive means no such curve, though single readings can be large or run the other way; the % refers to the polarisation; further: potency means the concentration at half of the fitted maximal effect
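Steps: dispense CXXC domain solution (7 uM) → pin compounds or unlabeled HOX-A9 DNA control → 5 min ambient → add FLSN-HOX-A9 solution (50 nM) → spin → 30 min ambient → fluorescence polarization. Tris pH 7.5/NaCl/DTT/BSA buffer.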
Six1-Eya2 inh: qHTS Assay for Inhibitors of the Six1/Eya2 Interaction | activity change, % (test concentration not listed) | AlphaScreen GST-Six1/His-Eya2 binding, biochemical; hits give low values | AID 651725, 2012 | Homeobox protein SIX1 (Homo sapiens) + Protein phosphatase EYA2 (Homo sapiens), … | 0.56% of 360,000 active; in the data active means activity change below about -65%; inconclusive means mostly about -30% to -63%; further: on the % scale 0 is the no-effect control and ±100 the full control effect
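AlphaScreen luminescence read after one hour at 37 °C in darkness. Pin-transferred compounds met GST-Six1 and His-Eya2 protein (5X stock 250 nM/500 nM) plus glutathione donor and Ni-chelate acceptor beads (5X, 50 ug/mL).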
GLS inhibitor: qHTS for Inhibitors of Glutaminase (GLS). Glutaminase kidney isoform, mitochondrial (Homo sapiens), O94925. GLS enzymatic activity, qHTS titration. Potency, µM (highest dose often 45.5 µM), for the others: top-dose activity change, negative = inhibition, most hits filed as inhibitors. 0.21% of 410,000 active. AID 624170, 2012; further: potency means the concentration at half of the fitted maximal effect; on the % scale 0 is the no-effect control and ±100 the full control effect
Target sequence (O94925 whole entry, looked up, canonical isoform): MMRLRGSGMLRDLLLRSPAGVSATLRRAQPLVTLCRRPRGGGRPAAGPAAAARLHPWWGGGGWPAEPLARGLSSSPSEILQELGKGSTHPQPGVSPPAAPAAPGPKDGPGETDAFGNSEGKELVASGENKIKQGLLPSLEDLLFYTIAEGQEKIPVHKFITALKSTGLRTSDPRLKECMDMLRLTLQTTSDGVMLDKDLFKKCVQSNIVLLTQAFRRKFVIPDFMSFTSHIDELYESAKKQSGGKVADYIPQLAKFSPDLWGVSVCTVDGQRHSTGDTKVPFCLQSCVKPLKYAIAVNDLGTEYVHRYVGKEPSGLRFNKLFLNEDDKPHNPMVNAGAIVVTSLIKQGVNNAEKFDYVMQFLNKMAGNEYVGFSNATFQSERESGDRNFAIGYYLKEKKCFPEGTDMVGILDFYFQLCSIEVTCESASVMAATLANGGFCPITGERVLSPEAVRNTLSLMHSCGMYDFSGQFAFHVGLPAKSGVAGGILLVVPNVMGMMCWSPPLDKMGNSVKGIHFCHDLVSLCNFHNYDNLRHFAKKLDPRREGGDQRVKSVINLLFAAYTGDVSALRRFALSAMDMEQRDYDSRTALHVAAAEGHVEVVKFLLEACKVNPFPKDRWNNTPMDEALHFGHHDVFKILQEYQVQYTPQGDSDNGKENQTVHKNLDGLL
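Coupled fluorescence readout: glutamate oxidase/HRP/Amplex Red detect glutamate formed by hKGA from L-glutamine (1 mM solution added). Buffer 45 mM KH2PO4 pH 8.2, 0.02% Tween-20; reads at t0 and 30 min RT.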
Menin-MLL TR inh: qHTS Assay for Inhibitors Targeting the Menin-MLL Interaction in MLL Related Leukemias: Competition With Texas Red Labeled MLL-derived Mutant Peptide; O00255; Menin + Texas Red MLL mutant peptide, fluorescence polarization; Potency, µM (top dose mostly 61.6 µM), inactives show at the highest dose FP activity change, negative = inhibition, usual class: inhibitors; 0.23% of 270,000 active; active means well fitted inhibition curve with a large enough effect in the polarisation, with a control signal flat, not every such curve was filed as active; inconclusive means small, poorly fitted or top-dose-only effect, or effect the other way, or a change in a side signal; inactive means no such curve, though single readings can be large or run the other way; the % refers to the polarisation; further: potency means the concentration at half of the fitted maximal effect; % of control where 0% means no effect
MLL CXXC FP-Fl: qHTS Fluorescence Polarization (FP) Assay for Inhibitors of MLL CXXC domain - DNA interaction: Fluorescein FP; shares compounds with CXXC DNA block; MLL CXXC-DNA binding, fluorescein FP; Potency, µM (series often up to 345 µM), inactives show top-dose activity change, negative = inhibition, usual class: inhibitors; 70% of 200 active; AID 624160, 2012; further: potency means the concentration at half of the fitted maximal effect; nearly all actives have a fitted effect of over 80% in size
MLL CXXC TxRed: qHTS Fluorescence Polarization (FP) Assay for Inhibitors of MLL CXXC domain - DNA interaction: Texas Red FP | 40% of 200 active | AID 624161, 2012 | Potency, µM (doses to about 345 µM), inactives show at the highest dose activity change, negative = inhibition, hits mostly inhibitors | shares compounds with CXXC DNA block | MLL CXXC-DNA binding, Texas Red fluorescence polarization; further: potency means the concentration at half of the fitted maximal effect; on the % scale 0 is the no-effect control and ±100 the full control effect; nearly all actives have a fitted effect of over 75% in size
MLL CXXC HTRF: qHTS Fluorescence Polarization (FP) Assay for Inhibitors of MLL CXXC domain - DNA interaction: HTRF Assay | shares compounds with CXXC DNA block | MLL CXXC-DNA binding, HTRF, biochemical | Potency, µM (doses to about 172 µM), without a hit: at the highest dose activity change, negative = inhibition, actives largely listed as inhibitors | 30% of 210 active | AID 624162, 2012; further: on the % scale 0 is the no-effect control and ±100 the full control effect; nearly all actives have a fitted effect of over 80% in size
Numbers without * were called inactive; u = inconclusive; x = no result given; [ ] = dose if it differs, or a comment. Unless noted, the call rests on the fitted dose curve; in most records, active means well fitted curve in the direction sought with a large enough effect; inconclusive means small, poorly fitted or top-dose-only effect, or another doubt; inactive means no such curve, though single readings can be large; an effect the other way counts as inactive or inconclusive.

SMILES	Menin MLL FP FL	CtBP-E1A blk	CXXC DNA block	Six1-Eya2 inh	GLS inhibitor	Menin-MLL TR inh	MLL CXXC FP-Fl	MLL CXXC TxRed	MLL CXXC HTRF
O=c1ccc2[n+]([O-])c3ccc(O)cc3oc-2c1	u	-4.6	35.5µM*	-5.8	u	x	u	2.25µM*	u
CN1CCCc2cc3c(C(F)(F)F)cc(=O)oc3nc21	u	5.7	28.2µM*	-7.2	5.5%	-2.1%	44.8µM*	-15.7%	21.8%
CO[C@@H]1COC(=O)[C@H]2CCCN2C(=O)[C@@H](C)COC(=O)[C@H](COCc2ccccc2)NC(=O)C/C=C\[C@H]1C	-4.0[11.7 µM]	x	x	x	x	7.9%[11.7 µM]	x	x	x
N#CC1(C#N)C(c2ccccc2)OC23CCCCCC2C1(C#N)C(=N)O3 (centres undefined)	-16.0	-5.5	50.1µM*	0.8	24.4%	-0.1%	50.3µM*	u	11.3%
CC1=NN(c2ccc(Br)cc2)C(=O)/C1=C/c1ccc(-c2ccccc2C(=O)O)o1	1.9	-16.5	u	-3.8	-1.1%	u	113µM*	89.5µM*	50.5%
O=C(CCC1CCN(Cc2ccccc2)CC1)c1ccc2c(c1)NCCCC2	x	x	x	x	18.7%	x	x	x	x
CN(C)c1ccc(/C=C2\SC(=S)N(Nc3ncc(C(F)(F)F)cc3Cl)C2=O)cc1	u	-10.9	3.16µM*	-3.2	-0.3%	u	1.13µM*	113µM*	196.3%
c1ccc(-c2cn(C[C@H]3CC[C@@H]([C@@H]4CC[C@H](Cn5cc(-c6ccccn6)nn5)O4)O3)nn2)nc1	0.0	-81.2*	-3.7%	-87.4*	-5.7%	-7.3%	x	x	x
O=C1/C(=C\c2cccnc2)CCc2ccccc21	4.5	35.0	u	17.7	-6.4%	-5.4%	u	-14.9%	28.1%
Cc1ccc(Cl)cc1-n1ncc2c(N3CCC(C)CC3)ncnc21	x	x	x	x	-11.5%	x	x	x	x
CC1=NN(c2ccccc2)C(=O)/C1=C/c1cccc(C)c1	u	-3.5	u	-11.3	u	u	44.8µM*	u	-26.8%
CCCn1c(C)nc2c(NC(C)CN(C)C)nc(C)nc21 (centres undefined)	-1.0	x	x	x	x	12.4%	x	x	x
COc1cc(/C=N/NS(=O)(=O)c2ccc(C)c([N+](=O)[O-])c2)ccc1O	0.4	4.5	1.3%	-2.4	u	15.2%	x	x	x
OC[C@H]1NC[C@@H](O)[C@@H](O)[C@@H]1O	-1.9	x	x	x	x	-2.0%	x	x	x
CN(C)CCOc1nc(-c2ccccc2)nc2c1oc1ccccc12	3.3	-26.5	35.5µM*	-23.0	14.3%	-10.7%	126µM*	u	-8.8%
CC(C)C[C@H](NC(=O)[C@H](CCc1ccccc1)NC(=O)CN1CCOCC1)C(=O)N[C@@H](Cc1ccccc1)C(=O)N[C@@H](CC(C)C)C(=O)[C@@]1(C)CO1	x	x	x	x	-4.2%	x	x	x	x

Compound activity: PubChem BioAssay, National Center for Advancing Translational Sciences (NCATS)
